Laboratory results published in PubChem BioAssay (NCATS).
Results filed as inconclusive are left out. Calls of active or inactive are those of the source. Unless noted, calls come from the whole dose curve; as a rule, active = well fitted curve in the direction sought with a large enough effect; inconclusive = small, poorly fitted or top-dose-only effect, or another doubt; inactive = no such curve, though single readings can be large; an effect the other way counts as inactive or inconclusive.

Assays:
[1] = biological target: DNA polymerase III PolC-type (Bacillus subtilis (strain 168)) (UniProt P13267); test: qHTS Validation Assay for the Inhibitors of DNA Replication in Gram-Positive Bacteria (AID 485295);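 note: PicoGreen fluorescence of double-stranded DNA made on primed circular M13 template; series mostly up to about 57 µM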
Procedure, shortened: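 Reconstituted B. subtilis holoenzyme (Pol III, beta clamp, SSB, primase) was preincubated with compound at room temperature, then given single-stranded circular M13Gori plus dNTPs and NTPs. EDTA-containing PicoGreen stopped the reaction, and dsDNA product was read by fluorescence.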

[2] = biological target: Tumor susceptibility gene 101 protein (Homo sapiens) (UniProt Q99816); test: qHTS Validation Assay for Iinhibitors of HIV-1 Budding by Blocking the Interaction of PTAP/TSG101 (AID 485342; calls by dose curve)
From the text: NIH Molecular Libraries Probe Production Network [MLPCN]
NIH Chemical Genomics Center [NCGC]
PI Name: Dr. Eric Freed, NCI
Stages of the HIV-1 replication cycle, specifically virus assembly and release, provide underexploited targets for the development of novel antiviral inhibitors. The late stages of HIV-1 replication are mediated by the Gag precursor protein, Pr55Gag. Expression of Pr55Gag is both necessary and sufficient for the production of virus-like particles from Gag-expressing cells. The Gag protein hijacks key host proteins involved in endocytic machinery of the host cell to promote endosomal processing and viral budding. The budding process requires a direct interaction between a […] (PTAP) motif in the p6 domain of Gag and the cellular endosomal sorting protein known as Tsg101. […] A fluorescence anisotropy assay has been developed to quantitatively measure the PTAP-Tsg101 interaction which can be used to screen for inhibitors of this interaction. […]
Two uL of the Tsg101 binding domain in buffer (10 mM HEPES pH 7.5; 0.15 M NaCl, 0.01% Tween 20; 3 mM EDTA;0.1 mM TCEP) was dispensed into Greiner black MB 1536-well plates (final concentration 10 uM). […] Fluorescent polarization was determined using FITC excitation and polarized emission filters on a Perkin Elmer Viewlux. […]

[3] = qHTS Validation Assay to Find Inhibitors of Chronic Active B-Cell Receptor Signaling (AID 485345; active = well fitted curve in the direction sought with a large enough effect in the main read-out, with a control signal flat, not every such curve was filed as active)
Procedure, shortened: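 Read-out: ratio of filter-corrected green (IkappaBalpha fusion) to red (native) luciferase signal in doxycycline-induced TMD8 cells after 4 h at 37C. Titration spanned 46 uM–3 nM; Data were normalised to basal cells and 10 uM MG-132 wells.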

[4] = biological target: Beta-2 adrenergic receptor (Homo sapiens) (UniProt P07550); test: qHTS validation assay of beta-arrestin-biased ligands of beta2-adrenergic receptor (AID 485366)
Procedure, shortened: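 Screening used a titration range of up to 46 microM in a beta-arrestin recruitment Tango luciferase assay. Cells in 1% FBS medium were treated 18 hr at 37 degrees C, and luminescence was normalized to %Activity.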

[5] = biological target: Thioredoxin reductase 1, cytoplasmic (Rattus norvegicus) (UniProt O89049); test: qHTS Assay for Substrates of Mammalian Selenoprotein Thioredoxin Reductase 1 (TrxR1) (AID 488772);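 note: series mostly up to about 57 µM; a drop in NADPH fluorescence below the no-compound background marks a TrxR1 substrate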
Procedure, shortened: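 In this dual-purpose format, potential substrates are identified from the first fluorescence read after selenite addition, not from the 8-minute delta. Rat enzyme is preincubated with NADPH and then with compound at ~22 deg C.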

[6] = biological target: Thioredoxin reductase 1, cytoplasmic (Rattus norvegicus) (UniProt O89049); test: qHTS Assay for Inhibitors of Mammalian Selenoprotein Thioredoxin Reductase 1 (TrxR1) (AID 488773);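 note: drop in NADPH fluorescence over an 8 min run after selenite addition; series mostly up to about 57 µM; nearly all actives have a fitted effect of over 40% in size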
From the text: The selenoprotein thioredoxin reductase (TrxR; EC 1.8.1.9) is a FAD containing homodimeric pyridine nucleotide-disulfide oxidoreductase with many cellular roles. Together with NADPH and its prime substrate thioredoxin (Trx), the enzyme forms the core of the Trx system. The mammalian Trx system exerts a wide spectrum of functions including redox regulation, antioxidant defense, regulation of transcription factors as well as support of cell growth and replication. Many of these functions involve the reduction of Trx, which may subsequently reduce a number of different substrates including ribonucleotide reductase, peroxiredoxins or NFkB. […]
This BioAssay is a validation of an NADPH fluorescence-based, dual-purpose qHTS rTrxR1 assay designed to find potential inhibitors and substrates of rTrxR1. […]
Assay protocol: 2 uL of reagents (buffer in column 4 as negative control and 90 nM rTrxR1 in columns 1-3 and 5-48) were dispensed into Greiner black solid-bottom 1,536-well assay plates, followed by 1 uL of NADPH (400 uM final concentration) to each well. […] The plate was immediately transferred to a ViewLux high-throughput CCD imager (PerkinElmer), wherein kinetic measurements of NADPH fluorescence (Ex 340 nm, Em 450 nm) were acquired (8 minute kinetic read, see Table 1). […]

[7] = biological target: Flap endonuclease 1 (Homo sapiens) (UniProt P39748); test: qHTS Validation Assay for the Inhibitors of Human Flap endonuclease 1 (FEN1) (AID 488816)
Procedure, shortened: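 qHTS format: compounds and 10 nM FEN1 incubated 15 min at room temperature before adding 50 nM substrate. Cleavage followed by reads at 0 and 15 min; normalized data fitted to a four-parameter Hill curve.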

[8] = biological target: M-phase phosphoprotein 8 (Homo sapiens) (UniProt Q99549); test: qHTS Validation Assay for Inhibitors for MPP8 Chromodomain Interactions with Methylated Histone Tails (AID 488949);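 note: AlphaScreen signal from MPP8 chromodomain bound to biotinylated H3K9me3 peptide; top concentration of the series differs between compounds; nearly all actives have a fitted effect of over 55% in size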
Procedure, shortened: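 MPP8 (50 nM) was preincubated with biotinylated H3(1-18)K9me3 peptide (50 nM) in PBS pH 7.4, 0.01% Tween-20 for 30 min at room temperature, then with compounds for 30 min; binding was detected by AlphaScreen.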

[9] = Quantitative high throughput screen for delayed death inhibitors of the malarial parasite plastid, 96 hour incubation (AID 488745); note: series mostly up to about 29 µM; nearly all actives have a fitted effect of over 70% in size
Procedure, shortened: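 Decreased firefly luciferase luminescence indicates inhibited growth of reporter-integrated P. falciparum after two generations (96 h, 37 C, 5% CO2). Infected erythrocytes at 0.1% parasitemia, 2% hematocrit, in Albumax-supplemented RPMI 1640.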

[10] = Quantitative high throughput screen for delayed death inhibitors of the malarial parasite plastid, 48 hour incubation (AID 488752); note: nearly all actives have a fitted effect of over 65% in size
Procedure, shortened: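 One-generation (48 h) growth assay: a decrease in luciferase signal from an integrated reporter in P. falciparum-infected red cells (0.1% parasitemia, 2% hematocrit) after compound exposure at 37 C indicates parasite inhibition.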

Measured: outcome

Sequence of Thioredoxin reductase 1, cytoplasmic (Rattus norvegicus) (O89049 whole entry, looked up): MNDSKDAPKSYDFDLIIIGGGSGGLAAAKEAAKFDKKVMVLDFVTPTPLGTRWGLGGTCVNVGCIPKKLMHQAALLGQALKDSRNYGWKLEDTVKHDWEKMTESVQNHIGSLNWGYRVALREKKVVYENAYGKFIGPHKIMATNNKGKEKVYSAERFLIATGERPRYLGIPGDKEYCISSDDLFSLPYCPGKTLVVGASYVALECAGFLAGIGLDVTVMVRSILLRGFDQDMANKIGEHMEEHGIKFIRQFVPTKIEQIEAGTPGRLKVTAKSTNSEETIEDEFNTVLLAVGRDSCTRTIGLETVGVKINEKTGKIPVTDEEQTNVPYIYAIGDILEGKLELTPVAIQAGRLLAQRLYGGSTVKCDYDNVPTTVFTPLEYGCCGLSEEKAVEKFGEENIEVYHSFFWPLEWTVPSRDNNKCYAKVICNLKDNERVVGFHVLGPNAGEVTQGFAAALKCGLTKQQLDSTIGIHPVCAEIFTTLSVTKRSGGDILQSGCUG
Sequence of M-phase phosphoprotein 8 (Homo sapiens) (Q99549 whole entry, looked up): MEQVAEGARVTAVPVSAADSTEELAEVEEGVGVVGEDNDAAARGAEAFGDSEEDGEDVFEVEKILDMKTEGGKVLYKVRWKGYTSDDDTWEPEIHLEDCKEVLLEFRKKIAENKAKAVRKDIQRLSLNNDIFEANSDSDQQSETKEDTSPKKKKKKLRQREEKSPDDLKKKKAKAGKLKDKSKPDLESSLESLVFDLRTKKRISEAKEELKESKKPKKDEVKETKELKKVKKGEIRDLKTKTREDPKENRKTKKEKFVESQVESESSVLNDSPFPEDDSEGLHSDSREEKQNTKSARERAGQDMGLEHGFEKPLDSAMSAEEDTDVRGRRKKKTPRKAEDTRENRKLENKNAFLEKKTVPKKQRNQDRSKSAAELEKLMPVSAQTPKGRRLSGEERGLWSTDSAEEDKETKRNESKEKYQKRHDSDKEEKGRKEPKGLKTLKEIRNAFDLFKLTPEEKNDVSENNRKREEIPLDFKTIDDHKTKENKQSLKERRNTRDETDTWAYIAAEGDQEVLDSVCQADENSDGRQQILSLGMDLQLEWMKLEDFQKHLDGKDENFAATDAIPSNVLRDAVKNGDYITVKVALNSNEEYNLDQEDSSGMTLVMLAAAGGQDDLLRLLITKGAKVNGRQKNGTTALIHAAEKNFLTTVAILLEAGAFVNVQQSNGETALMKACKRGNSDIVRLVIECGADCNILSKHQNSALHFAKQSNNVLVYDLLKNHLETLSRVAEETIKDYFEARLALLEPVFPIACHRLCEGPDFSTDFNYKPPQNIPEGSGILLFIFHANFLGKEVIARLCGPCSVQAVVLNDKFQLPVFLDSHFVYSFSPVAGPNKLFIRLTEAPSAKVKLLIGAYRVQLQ
Sequence of DNA polymerase III PolC-type (Bacillus subtilis (strain 168)) (P13267 whole entry, looked up): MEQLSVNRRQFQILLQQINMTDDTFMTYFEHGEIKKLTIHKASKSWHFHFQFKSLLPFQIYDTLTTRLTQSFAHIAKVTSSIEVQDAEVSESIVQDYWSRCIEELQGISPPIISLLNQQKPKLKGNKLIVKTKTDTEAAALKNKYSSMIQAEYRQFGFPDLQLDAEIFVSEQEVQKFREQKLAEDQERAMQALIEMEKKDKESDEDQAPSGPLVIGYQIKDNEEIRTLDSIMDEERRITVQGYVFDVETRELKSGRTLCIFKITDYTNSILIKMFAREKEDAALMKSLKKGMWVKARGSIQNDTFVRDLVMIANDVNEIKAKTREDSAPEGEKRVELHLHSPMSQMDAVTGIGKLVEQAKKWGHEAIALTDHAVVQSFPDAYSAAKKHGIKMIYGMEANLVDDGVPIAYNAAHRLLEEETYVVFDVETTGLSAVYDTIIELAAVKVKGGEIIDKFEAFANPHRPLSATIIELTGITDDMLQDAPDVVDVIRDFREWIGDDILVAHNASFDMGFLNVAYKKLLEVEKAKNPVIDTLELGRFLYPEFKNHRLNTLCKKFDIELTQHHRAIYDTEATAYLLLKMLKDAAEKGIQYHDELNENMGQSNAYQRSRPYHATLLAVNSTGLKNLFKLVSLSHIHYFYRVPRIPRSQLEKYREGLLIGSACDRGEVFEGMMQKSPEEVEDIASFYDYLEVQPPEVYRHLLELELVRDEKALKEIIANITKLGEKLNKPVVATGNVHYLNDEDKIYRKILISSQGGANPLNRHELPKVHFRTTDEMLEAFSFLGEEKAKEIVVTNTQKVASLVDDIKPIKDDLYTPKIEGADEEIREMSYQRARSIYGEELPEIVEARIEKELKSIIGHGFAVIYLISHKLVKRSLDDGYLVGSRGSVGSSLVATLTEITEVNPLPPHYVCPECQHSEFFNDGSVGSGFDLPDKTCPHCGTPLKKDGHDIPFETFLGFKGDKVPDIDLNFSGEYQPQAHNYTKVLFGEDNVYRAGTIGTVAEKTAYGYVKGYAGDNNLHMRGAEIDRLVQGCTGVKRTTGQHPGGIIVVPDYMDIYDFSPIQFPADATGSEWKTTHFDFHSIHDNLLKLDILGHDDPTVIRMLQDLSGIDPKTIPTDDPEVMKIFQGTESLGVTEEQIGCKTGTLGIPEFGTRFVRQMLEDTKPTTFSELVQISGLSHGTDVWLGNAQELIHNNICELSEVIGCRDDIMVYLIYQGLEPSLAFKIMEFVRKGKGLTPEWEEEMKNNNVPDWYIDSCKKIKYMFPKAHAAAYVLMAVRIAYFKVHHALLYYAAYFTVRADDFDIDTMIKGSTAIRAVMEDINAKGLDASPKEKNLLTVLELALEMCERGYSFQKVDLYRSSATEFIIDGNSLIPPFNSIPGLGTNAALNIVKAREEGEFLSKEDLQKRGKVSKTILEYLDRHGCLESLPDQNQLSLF
Sequence of Tumor susceptibility gene 101 protein (Homo sapiens) (Q99816 whole entry, looked up): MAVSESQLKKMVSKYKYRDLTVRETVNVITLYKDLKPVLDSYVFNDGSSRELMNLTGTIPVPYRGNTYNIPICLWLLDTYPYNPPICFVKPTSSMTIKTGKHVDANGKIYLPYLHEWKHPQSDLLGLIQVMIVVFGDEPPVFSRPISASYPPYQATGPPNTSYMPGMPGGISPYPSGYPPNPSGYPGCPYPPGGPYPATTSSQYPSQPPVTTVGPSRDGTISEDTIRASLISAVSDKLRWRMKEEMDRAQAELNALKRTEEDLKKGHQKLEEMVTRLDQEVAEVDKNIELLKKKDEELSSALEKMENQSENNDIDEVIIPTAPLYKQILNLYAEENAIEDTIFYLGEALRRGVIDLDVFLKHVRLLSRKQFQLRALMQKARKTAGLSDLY
Sequence of Flap endonuclease 1 (Homo sapiens) (P39748 whole entry, looked up): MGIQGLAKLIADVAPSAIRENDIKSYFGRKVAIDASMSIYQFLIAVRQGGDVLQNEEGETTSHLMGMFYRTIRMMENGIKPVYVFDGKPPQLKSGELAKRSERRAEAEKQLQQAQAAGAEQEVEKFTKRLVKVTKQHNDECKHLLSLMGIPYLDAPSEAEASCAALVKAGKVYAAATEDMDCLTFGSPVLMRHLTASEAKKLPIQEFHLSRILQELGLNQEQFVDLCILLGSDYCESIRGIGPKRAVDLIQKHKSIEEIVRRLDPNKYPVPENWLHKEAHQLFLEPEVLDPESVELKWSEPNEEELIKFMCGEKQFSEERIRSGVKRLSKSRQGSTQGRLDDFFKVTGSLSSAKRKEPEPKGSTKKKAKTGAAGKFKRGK
Sequence of Beta-2 adrenergic receptor (Homo sapiens) (P07550 whole entry, looked up): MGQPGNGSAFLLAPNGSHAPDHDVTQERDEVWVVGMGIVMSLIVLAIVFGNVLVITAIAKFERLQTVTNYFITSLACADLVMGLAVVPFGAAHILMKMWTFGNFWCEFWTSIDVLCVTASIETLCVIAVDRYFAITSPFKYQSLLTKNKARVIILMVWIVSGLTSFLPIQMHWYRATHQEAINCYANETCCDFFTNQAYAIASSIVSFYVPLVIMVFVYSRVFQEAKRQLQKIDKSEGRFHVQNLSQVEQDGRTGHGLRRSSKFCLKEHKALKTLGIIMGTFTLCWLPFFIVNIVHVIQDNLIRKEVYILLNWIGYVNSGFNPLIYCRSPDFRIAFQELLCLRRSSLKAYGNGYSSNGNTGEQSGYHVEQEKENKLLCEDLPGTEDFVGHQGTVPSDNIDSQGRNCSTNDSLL

C[C@H]1O[C@@H](n2cc(F)c(=O)[nH]c2=O)[C@H](O)[C@H]1O
inactive: [1] | [2] | [3] | [4] | [5] | [6] | [7] | [8]

C=CCc1cccc(C=NNC(=O)CN2CCN(Cc3ccccc3)CC2)c1O
inactive: [1] | [2] | [3] | [4] | [5] | [6] | [7] | [8]

CCNC(=O)[C@H]1O[C@@H](n2cnc3c(N)nc(NCCc4ccc(CCC(=O)O)cc4)nc32)[C@H](O)[C@H]1O
inactive: [9] | [10] | [8]
